For six compounds, inhibition results are on record in ChEMBL document CHEMBL1961873, “Compounds: GSK PKIS; Assays: Nanosyn kinase panel” (2012).

Test [1] concerns the target MAP/microtubule affinity-regulating kinase 3 (Homo sapiens) (UniProt P27448). As to conditions: at 1 µM.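 Also: reported values are averaged percent inhibition of MARK3.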
In test [2] the target is T1, MAP/microtubule affinity-regulating kinase 4 (Homo sapiens) (UniProt Q96L34).
T1 sequence (whole entry): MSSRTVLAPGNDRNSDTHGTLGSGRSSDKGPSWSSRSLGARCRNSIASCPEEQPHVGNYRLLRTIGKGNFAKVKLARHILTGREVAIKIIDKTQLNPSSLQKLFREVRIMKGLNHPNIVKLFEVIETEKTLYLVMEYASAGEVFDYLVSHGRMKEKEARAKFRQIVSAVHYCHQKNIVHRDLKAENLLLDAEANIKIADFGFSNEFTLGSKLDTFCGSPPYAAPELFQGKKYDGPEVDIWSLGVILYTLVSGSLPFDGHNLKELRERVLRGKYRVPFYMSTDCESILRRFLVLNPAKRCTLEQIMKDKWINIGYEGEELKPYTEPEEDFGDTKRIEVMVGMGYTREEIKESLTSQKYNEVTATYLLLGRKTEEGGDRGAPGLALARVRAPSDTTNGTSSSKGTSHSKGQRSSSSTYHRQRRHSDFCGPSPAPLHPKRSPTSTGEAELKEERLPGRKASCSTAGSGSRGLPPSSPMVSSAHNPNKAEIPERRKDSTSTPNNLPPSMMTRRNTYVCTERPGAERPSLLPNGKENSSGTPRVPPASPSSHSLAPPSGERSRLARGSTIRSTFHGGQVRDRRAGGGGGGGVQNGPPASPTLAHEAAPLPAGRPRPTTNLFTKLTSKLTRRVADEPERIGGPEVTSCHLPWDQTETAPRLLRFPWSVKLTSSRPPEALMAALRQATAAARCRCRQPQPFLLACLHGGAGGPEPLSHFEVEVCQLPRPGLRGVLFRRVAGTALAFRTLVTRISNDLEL
The settings on record: at 0.1 µM.

Test [3] concerns the target T1, MAP/microtubule affinity-regulating kinase 4 (Homo sapiens). The settings on record: at 1 µM.
Test [4] addresses Maternal embryonic leucine zipper kinase (Homo sapiens) (UniProt Q14680). The settings on record: at 0.1 µM.
For test [5] the target is unchanged. The settings on record: at 1 µM.
The target of test [6] is MAP kinase-interacting serine/threonine-protein kinase 1 (Homo sapiens) (UniProt Q9BUB5). The settings on record: at 0.1 µM.
Chain of MAP kinase-interacting serine/threonine-protein kinase 1 (Homo sapiens) (Q9BUB5 whole entry, looked up): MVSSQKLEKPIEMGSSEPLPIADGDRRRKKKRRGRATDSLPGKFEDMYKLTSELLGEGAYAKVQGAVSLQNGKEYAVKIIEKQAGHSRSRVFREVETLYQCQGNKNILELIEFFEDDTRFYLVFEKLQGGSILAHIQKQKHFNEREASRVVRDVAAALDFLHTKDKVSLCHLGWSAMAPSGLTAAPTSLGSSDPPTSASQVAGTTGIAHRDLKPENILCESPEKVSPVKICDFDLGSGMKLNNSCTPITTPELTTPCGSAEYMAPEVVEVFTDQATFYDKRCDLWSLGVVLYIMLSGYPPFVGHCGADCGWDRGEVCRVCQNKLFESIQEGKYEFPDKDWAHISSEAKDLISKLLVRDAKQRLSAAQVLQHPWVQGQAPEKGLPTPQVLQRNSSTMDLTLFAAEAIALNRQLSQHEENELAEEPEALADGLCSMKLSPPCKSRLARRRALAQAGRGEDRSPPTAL
Test [7] shares this target. As to conditions: at 1 µM.
The target in test [8] is MAP kinase-interacting serine/threonine-protein kinase 2 (Homo sapiens) (UniProt Q9HBH9). The settings on record: at 0.1 µM.
Test [9] shares this target. The settings on record: at 1 µM.
Test [10] concerns the target Serine/threonine-protein kinase MARK2 (Homo sapiens) (UniProt Q7KZI7). As to conditions: at 0.1 µM.
The target is the same in test [11]. As to conditions: at 1 µM.
The target of test [12] is PAS domain-containing serine/threonine-protein kinase (Homo sapiens) (UniProt Q96RG2). As to conditions: at 0.1 µM.
Chain of PAS domain-containing serine/threonine-protein kinase (Homo sapiens) (Q96RG2 whole entry, the tested form may be a part): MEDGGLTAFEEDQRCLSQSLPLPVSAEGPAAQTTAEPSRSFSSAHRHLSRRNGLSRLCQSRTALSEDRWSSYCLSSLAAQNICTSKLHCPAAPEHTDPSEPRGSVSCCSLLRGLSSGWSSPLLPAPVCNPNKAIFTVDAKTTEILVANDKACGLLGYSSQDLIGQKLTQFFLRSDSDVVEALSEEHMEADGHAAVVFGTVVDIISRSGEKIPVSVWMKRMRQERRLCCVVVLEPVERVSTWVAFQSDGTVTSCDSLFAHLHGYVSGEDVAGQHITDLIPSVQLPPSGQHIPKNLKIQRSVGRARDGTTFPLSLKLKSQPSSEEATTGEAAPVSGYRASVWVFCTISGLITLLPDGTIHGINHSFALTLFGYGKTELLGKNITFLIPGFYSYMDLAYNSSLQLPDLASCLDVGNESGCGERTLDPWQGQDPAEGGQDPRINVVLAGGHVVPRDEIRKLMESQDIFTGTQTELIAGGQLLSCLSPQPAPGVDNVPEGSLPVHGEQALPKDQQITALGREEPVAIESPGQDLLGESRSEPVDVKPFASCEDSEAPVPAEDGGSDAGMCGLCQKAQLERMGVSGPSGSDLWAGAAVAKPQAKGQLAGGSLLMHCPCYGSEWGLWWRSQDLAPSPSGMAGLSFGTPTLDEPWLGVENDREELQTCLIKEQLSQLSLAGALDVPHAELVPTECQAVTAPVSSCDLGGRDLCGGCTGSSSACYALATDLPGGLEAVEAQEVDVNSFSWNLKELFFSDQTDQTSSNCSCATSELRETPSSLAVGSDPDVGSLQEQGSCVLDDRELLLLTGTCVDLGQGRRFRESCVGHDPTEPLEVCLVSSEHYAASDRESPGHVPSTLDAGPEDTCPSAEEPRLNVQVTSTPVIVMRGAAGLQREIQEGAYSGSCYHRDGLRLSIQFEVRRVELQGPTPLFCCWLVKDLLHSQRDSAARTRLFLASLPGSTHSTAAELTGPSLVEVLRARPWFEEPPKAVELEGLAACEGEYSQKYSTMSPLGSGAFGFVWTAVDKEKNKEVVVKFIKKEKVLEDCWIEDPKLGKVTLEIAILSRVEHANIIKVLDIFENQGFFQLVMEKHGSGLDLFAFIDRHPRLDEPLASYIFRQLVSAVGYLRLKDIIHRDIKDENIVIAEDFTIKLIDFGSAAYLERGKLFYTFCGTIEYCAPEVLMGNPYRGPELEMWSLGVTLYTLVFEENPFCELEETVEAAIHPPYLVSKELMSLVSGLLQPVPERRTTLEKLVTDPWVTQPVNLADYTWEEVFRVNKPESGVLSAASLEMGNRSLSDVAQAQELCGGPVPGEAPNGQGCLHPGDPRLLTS
For test [13] the target is unchanged. As to conditions: at 1 µM.
In test [14] the target is Phosphorylase b kinase gamma catalytic chain, skeletal muscle/heart isoform (Homo sapiens) (UniProt Q16816). As to conditions: at 0.1 µM.
Chain of Phosphorylase b kinase gamma catalytic chain, skeletal muscle/heart isoform (Homo sapiens) (Q16816 whole entry, looked up, canonical isoform): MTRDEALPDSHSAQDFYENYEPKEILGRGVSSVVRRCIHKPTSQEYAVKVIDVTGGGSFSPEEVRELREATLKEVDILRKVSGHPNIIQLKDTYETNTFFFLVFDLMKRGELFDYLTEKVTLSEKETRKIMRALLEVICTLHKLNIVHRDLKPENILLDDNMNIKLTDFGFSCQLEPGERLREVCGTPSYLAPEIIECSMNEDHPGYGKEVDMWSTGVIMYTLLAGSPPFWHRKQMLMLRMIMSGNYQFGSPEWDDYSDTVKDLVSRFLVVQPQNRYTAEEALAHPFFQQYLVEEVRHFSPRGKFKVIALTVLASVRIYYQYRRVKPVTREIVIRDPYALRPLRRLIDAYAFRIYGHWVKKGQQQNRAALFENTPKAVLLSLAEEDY
Test [15] has the same target. As to conditions: at 1 µM.
The target of test [16] is T2, Phosphorylase b kinase gamma catalytic chain, liver/testis isoform (Homo sapiens) (UniProt P15735).
T2 sequence (whole entry): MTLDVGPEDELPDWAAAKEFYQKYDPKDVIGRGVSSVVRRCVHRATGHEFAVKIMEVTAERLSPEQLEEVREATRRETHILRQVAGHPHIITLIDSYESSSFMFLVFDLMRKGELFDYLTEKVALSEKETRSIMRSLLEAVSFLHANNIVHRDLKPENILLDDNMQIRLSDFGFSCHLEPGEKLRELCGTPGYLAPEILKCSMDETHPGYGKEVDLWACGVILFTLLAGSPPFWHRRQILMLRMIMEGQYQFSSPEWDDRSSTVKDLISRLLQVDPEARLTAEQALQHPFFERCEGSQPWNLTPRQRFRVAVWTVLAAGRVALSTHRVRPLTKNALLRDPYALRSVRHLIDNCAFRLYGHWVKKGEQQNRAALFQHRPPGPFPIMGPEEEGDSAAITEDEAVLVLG
As to conditions: at 0.1 µM.

In test [17] the target is T2, Phosphorylase b kinase gamma catalytic chain, liver/testis isoform (Homo sapiens). The settings on record: at 1 µM.
In test [18] the target is Serine/threonine-protein kinase pim-1 (Homo sapiens) (UniProt P11309). The settings on record: at 0.1 µM.
Chain of Serine/threonine-protein kinase pim-1 (Homo sapiens) (P11309 whole entry, looked up): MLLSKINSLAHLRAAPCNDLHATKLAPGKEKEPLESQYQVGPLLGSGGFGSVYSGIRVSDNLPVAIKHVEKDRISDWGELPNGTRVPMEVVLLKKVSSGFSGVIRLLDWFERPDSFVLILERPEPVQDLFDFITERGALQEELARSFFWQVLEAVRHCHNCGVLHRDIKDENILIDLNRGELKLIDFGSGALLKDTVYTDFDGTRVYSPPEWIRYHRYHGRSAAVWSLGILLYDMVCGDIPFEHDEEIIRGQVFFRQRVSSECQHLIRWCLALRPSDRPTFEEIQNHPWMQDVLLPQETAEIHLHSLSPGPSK
For test [19] the target is unchanged. As to conditions: at 1 µM.
Test [20] has as its target Serine/threonine-protein kinase pim-2 (Homo sapiens) (UniProt Q9P1W9). The settings on record: at 0.1 µM.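 Also: reported value is the mean percent inhibition of PIM2, measured in the GSK PKIS kinase inhibitor set screen.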

Chain of Maternal embryonic leucine zipper kinase (Homo sapiens) (Q14680 whole entry, looked up): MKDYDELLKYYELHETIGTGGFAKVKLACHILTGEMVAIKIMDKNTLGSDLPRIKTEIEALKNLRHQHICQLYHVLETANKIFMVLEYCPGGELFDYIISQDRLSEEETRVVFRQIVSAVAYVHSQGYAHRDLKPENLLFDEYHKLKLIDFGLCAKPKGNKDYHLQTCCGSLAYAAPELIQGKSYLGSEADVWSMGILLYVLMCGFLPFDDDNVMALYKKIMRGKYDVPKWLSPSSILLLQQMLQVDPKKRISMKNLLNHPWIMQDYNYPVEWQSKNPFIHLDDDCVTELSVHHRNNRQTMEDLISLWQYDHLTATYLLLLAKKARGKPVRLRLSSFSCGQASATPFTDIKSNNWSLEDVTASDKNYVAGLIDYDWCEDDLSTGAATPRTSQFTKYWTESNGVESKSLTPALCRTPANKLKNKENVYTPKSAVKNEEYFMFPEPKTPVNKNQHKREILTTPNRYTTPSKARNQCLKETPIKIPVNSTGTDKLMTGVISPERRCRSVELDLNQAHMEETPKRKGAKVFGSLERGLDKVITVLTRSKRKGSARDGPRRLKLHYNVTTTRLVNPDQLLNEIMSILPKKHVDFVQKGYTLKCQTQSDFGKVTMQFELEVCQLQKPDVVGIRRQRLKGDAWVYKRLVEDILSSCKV
Chain of MAP/microtubule affinity-regulating kinase 3 (Homo sapiens) (P27448 whole entry, looked up): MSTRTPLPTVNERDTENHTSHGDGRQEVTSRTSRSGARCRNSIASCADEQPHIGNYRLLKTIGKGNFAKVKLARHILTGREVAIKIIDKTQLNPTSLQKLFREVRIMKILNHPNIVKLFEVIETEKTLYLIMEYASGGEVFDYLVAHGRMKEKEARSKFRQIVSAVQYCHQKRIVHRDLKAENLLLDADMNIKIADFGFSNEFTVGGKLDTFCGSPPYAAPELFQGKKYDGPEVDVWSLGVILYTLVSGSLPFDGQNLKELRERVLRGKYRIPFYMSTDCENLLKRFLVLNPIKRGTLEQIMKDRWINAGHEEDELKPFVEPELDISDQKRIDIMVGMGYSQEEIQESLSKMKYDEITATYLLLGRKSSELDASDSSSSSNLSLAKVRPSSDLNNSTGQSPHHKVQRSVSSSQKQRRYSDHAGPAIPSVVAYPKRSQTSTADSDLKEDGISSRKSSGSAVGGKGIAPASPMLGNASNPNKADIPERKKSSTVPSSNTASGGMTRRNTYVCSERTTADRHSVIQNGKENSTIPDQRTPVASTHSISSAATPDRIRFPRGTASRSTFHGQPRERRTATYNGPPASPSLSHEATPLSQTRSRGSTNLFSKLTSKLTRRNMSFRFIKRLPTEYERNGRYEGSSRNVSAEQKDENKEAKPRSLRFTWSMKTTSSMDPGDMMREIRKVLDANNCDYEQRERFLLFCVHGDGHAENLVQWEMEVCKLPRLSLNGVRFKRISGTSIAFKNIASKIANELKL
Chain of Serine/threonine-protein kinase pim-2 (Homo sapiens) (Q9P1W9 whole entry, looked up): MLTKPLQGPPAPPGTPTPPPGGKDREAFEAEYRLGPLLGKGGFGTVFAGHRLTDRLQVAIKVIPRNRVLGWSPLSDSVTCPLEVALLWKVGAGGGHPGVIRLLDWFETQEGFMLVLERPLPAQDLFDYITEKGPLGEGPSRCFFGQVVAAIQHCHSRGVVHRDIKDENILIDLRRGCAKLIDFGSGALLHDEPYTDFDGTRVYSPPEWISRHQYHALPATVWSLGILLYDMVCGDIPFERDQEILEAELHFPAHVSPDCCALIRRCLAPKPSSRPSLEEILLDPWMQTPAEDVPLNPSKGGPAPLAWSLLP
Chain of Serine/threonine-protein kinase MARK2 (Homo sapiens) (Q7KZI7 whole entry): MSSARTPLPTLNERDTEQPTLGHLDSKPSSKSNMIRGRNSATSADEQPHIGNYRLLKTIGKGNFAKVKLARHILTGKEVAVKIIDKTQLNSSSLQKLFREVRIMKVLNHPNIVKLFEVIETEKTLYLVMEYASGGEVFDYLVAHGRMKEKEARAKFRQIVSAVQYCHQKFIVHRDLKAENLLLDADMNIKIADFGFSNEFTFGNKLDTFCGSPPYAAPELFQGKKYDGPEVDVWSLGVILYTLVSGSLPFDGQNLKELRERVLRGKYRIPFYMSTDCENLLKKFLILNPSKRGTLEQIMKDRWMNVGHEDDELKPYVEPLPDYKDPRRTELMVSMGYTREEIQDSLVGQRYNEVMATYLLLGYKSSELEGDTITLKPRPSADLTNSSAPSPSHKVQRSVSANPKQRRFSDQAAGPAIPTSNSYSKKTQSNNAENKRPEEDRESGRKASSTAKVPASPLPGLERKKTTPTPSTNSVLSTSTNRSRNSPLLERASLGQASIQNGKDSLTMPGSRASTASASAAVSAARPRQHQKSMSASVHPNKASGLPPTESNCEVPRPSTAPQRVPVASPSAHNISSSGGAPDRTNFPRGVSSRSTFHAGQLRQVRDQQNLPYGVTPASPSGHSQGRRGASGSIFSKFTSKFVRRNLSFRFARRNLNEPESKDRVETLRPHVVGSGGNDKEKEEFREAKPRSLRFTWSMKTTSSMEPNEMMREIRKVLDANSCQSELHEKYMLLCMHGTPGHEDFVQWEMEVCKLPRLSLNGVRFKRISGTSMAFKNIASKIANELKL

The inhibition is the drop in the measured response relative to a control, in per cent. Take `OCCCNc1nccc(-c2c(-c3ccc(F)cc3)nn3cc(C(F)(F)F)ccc23)n1`: the inhibition in [1] was found to be 3.84%; in [2], 0.24%; in test [3], 2.09%; in [4], 0.52%; in test [5] it was 2.27%; in test [6], 2.61%. The inhibition in test [7] is 6.2%; in test [8] it was 2.75%; in test [9], 3.6%; in [10] it was -1.06%; in test [11], 1.92%; in [12] it was -0.08%. The inhibition in test [13] was -2.07%; in test [14], 2.26%; in test [15], 5.59%; in [16] it was 2.88%; in test [17], -0.79%; in [18], 0.12%. Besides, the results for the inhibition in test [19] and in test [20] were 1.6% and 0.32%, respectively.

Regarding `CS(=O)(=O)CCNCc1ccc(-c2ccc3ncnc(Nc4ccc(OCc5cccc(C(F)(F)F)c5)cc4)c3c2)o1`, the inhibition stood at 3.96% in [1]; 1.47% in test [2]; 2.54% in [3]; 3.5% in test [4]; 11.4% in test [5]; 2.34% in [6]. The inhibition was 6.48% in test [7]; 0.53% in test [8]; 5.47% in [9]; 0.72% in test [10]; 5.07% in test [11]; -1.03% in [12]. The inhibition in test [13] was -1.02%; in test [14] it was 2.44%; in [15] it was 4.94%; in test [16] it was 5.95%; in test [17] it was 4.97%; in test [18], 1.96%. Besides, the inhibition is 3.18% in test [19] and -0.68% in test [20].

For `Cc1nnc(-c2cccc(-c3ccc(C(=O)NCC4CC4)cc3)c2)o1`, the inhibition came to 7.47% in test [1]; 1.79% in test [2]; 2.85% in test [3]; 0.44% in [4]; 6.34% in test [5]; 4.66% in test [6]. For the same compound, the inhibition was determined as 6.32% in test [7]; 2.35% in test [8]; 6.05% in [9]; 0.64% in test [10]; 1.69% in test [11]; 0.89% in [12]. Besides, the inhibition in test [13] is 0.76%; in test [14], 3.57%; in test [15], 5.91%; in test [16], 7.39%; in test [17] it was 7.38%; in test [18], -0.37%. Also, the inhibition in test [19] turned out to be 1.97%; in [20] it was 0.91%.

As for `CS(=O)(=O)CCNCc1ccc(-c2ccc3ncnc(Nc4ccc(OCc5ccccc5)cc4)c3c2)o1`, the inhibition in test [1] is -0.22%; in test [2], 2.33%; in test [3], 1.3%; in test [4], 6.32%; in test [5] it was 3.76%; in test [6], 2.89%. The inhibition in [7] is 6.82%; in test [8] it was 3.2%; in test [9], 15.7%; in test [10] it was -0.24%; in [11], 1.67%; in test [12] it was 0.96%. In addition, the inhibition in test [13] turned out to be 0.95%; in [14], 4.83%; in test [15] it was 4.75%; in test [16], 4.78%; in test [17] it was 4.2%; in test [18] it was 1.47%. Also, the inhibition was 1.03% in test [19] and 0.19% in test [20].

Regarding `COc1cc(N2CCN(C(C)C)CC2)ccc1Nc1nc(Nc2cccc(F)c2C(=O)O)c2cc[nH]c2n1`, the inhibition in test [1] was 4.97%; in [2], 1.88%; in test [3] it was 5.09%; in test [4], 2.86%; in test [5], 7.68%; in [6], 3.1%. For the same compound, the inhibition in test [7] is 5.88%; in test [8], 1.57%; in test [9], 5.1%; in test [10], 1.11%; in test [11], 3.36%; in [12], 0.65%. Moreover, the inhibition in [13] is 0.52%; in [14], 8.07%; in test [15], 39.8%; in test [16] it was 6.18%; in [17], 19.9%; in test [18] it was -0.13%. The inhibition in test [19] came out at 1.42%; in test [20], 0.01%.

In the case of `CNC(=O)c1cncc(/C=C/c2ccccc2C)c1`, the inhibition came out at 6.03% in test [1]; 1.26% in [2]; 3.49% in test [3]; 1.3% in [4]; 4.29% in [5]; 4.95% in [6]. Moreover, the inhibition turned out to be 29.4% in test [7]; 2.12% in test [8]; 14.9% in test [9]; 1.19% in test [10]; 0.45% in test [11]; 0.44% in [12]. The inhibition worked out at 0.95% in test [13]; 4.3% in [14]; 7.61% in test [15]; 6.36% in [16]; 7.42% in [17]; 0.05% in test [18]. Also, the inhibition in test [19] is 2.22%; in test [20] it was 0.15%.
